Holding throughout (test): glycan array binding signal (z-score within array); higher = stronger binding
Common to all, as to conditions: glycan notation: IUPAC condensed, linker removed

The target of assay [1] is GlcNAc(b1-4)GlcNAc(b1-4)GlcNAc(b1-4)GlcNAc(b1-4)GlcNAc(b1-4)GlcNAc. The essentials:
(§1)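 The Consortium for Functional Glycomics database supplied 3228 glycan arrays, of which those lacking an available protein sequence were dropped. The binding signal, a within-array Z-score, was averaged across arrays of the same protein sequence and across linkers. Negative scores can be read as non-binding.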

The target in a further assay is Kdn(a2-3)Gal(b1-3)GalNAc. The essentials: as §1
The target in assay [2] is Man(a1-2)Man(a1-3)[Man(a1-2)Man(a1-6)]Man(a1-6)[Man(a1-2)Man(a1-2)Man(a1-3)]Man(b1-4)GlcNAc(b1-4)GlcNAc. In a few lines:
as §1

Another assay has as its target MurNAc(b1-4)GlcNAc. In a few lines: as §1
For another assay, the target named is Neu5Ac(a2-3)Gal(b1-4)Glc. In a few lines: as §1
The target in assay [3] is Neu5Ac(a2-3)Gal(b1-4)GlcNAc(b1-2)Man. The essentials: as §1
The target of assay [4] is Neu5Ac(a2-3)Gal(b1-4)GlcNAc(b1-2)Man(a1-3)[Neu5Ac(a2-3)Gal(b1-4)GlcNAc(b1-2)Man(a1-6)]Man(b1-4)GlcNAc(b1-4)[Fuc(a1-6)]GlcNAc. The essentials:
as §1

The target in assay [5] is Neu5Ac(a2-3)Gal(b1-4)GlcNAc(b1-3)Gal. The essentials:
as §1

Assay [6] has as its target Neu5Ac(a2-3)Gal(b1-4)GlcNAc(b1-3)Gal(b1-4)GlcNAc(b1-3)Gal(b1-4)GlcNAc(b1-2)Man(a1-3)[Neu5Ac(a2-3)Gal(b1-4)GlcNAc(b1-3)Gal(b1-4)GlcNAc(b1-3)Gal(b1-4)GlcNAc(b1-2)Man(a1-6)]GalNAc. The essentials:
as §1

Assay [7] addresses Neu5Ac(a2-3)Gal(b1-4)GlcNAc(b1-3)Gal(b1-4)[Fuc(a1-3)]GlcNAc. The essentials:
as §1

Assay [8] has as its target Neu5Ac(a2-3)Gal(b1-4)[Fuc(a1-3)]GlcNAc(b1-3)Gal(b1-4)GlcNAc. The essentials: as §1
The next assay has as its target Neu5Ac(a2-3)GalNAc. The essentials:
as §1

For assay [9], the target named is Neu5Ac(a2-6)Gal(b1-4)GlcNAc(b1-2)Man(a1-3)[GlcNAc(b1-4)][Neu5Ac(a2-6)Gal(b1-4)GlcNAc(b1-2)Man(a1-6)]Man(b1-4)GlcNAc(b1-4)GlcNAc. In a few lines:
as §1

For assay [10], the target named is Neu5Ac(a2-6)Gal(b1-4)GlcNAc(b1-2)Man(a1-3)[Man(a1-6)]Man(b1-4)GlcNAc(b1-4)GlcNAc. In a few lines:
as §1

Assay [11] concerns the target Neu5Ac(a2-6)GlcNAc(b1-4)GlcNAc. In a few lines:
as §1

Assay [12] deals with Neu5Ac(a2-8)Neu5Ac(a2-3)[Gal(b1-3)GalNAc(b1-4)]Gal(b1-4)Glc. The essentials:
as §1

The target of assay [13] is Neu5Ac(a2-8)Neu5Ac(a2-8)Neu5Ac(a2-8)Neu5Ac(a2-3)[GalNAc(b1-4)]Gal(b1-4)Glc. The essentials:
as §1

Assay [14] concerns the target Neu5Ac(b2-6)Gal(b1-4)GlcNAc. The essentials: as §1
Assay [15] deals with Neu5Gc(a2-6)Gal(b1-4)GlcNAc. In a few lines: as §1
In assay [16] the target is Neu5Gc(a2-8)Neu5Gc(a2-3)Gal(b1-4)GlcNAc. The essentials:
as §1

Assay [17] addresses Neu5Gc(a2-8)Neu5Gc(a2-3)Gal(b1-4)GlcNAc(b1-3)Gal(b1-4)GlcNAc. In a few lines: as §1

The full list was thinned out, with the strongest signals kept by preference.

B1: Vd2LysM (Verticillium dahliae) (protein)
chain: YRRTCSHTGKGEGWYIIRRGDNFNAVAADFCTSTNVLTEWNHISTITDNMVNTKIKVPCRWNAGKQRDCLKDQKSSNGWYHIVSGDELKDIAYDFCTTSGSLAGMNGISNPDYIKANTDIVVPCSWN
In the case of B1, the “glycan array binding signal (z-score)” value in [1] is 4.42; with Kdn(a2-3)Gal(b1-3)GalNAc, 1.25; in assay [2], 2.21; with MurNAc(b1-4)GlcNAc, -0.26; with Neu5Ac(a2-3)Gal(b1-4)Glc it was 0.49; in assay [3] it was -0.481. The “glycan array binding signal (z-score)” value was 1.14 in assay [4]; -0.599 in assay [5]; 2.35 in [6]; -0.732 in assay [7]; -0.125 in [8]; 0.096 with Neu5Ac(a2-3)GalNAc. In addition, the “glycan array binding signal (z-score)” value in assay [9] is -0.761; in assay [10], -0.322; in assay [11] it was 0.619; in assay [12], 0.198; in assay [13], 1.71; in assay [14] it was 0.512. The “glycan array binding signal (z-score)” value in assay [15] was 0.437; in assay [16], 2.17; in [17], 0.317.

The record behind these values is the supplement of paper PMC8728848.
